Reference: PubChem BioAssay (Tox21)
Inconclusive results are not listed. Unmarked numbers belong to inactive results. Active and inactive are the calls of the source. Calls follow the shape of the dose curve; as a rule, active = well fitted cell-killing curve with a large enough effect in the repeat runs; inconclusive = weak or mixed curves; inactive = flat fitted curve, though single readings scatter.

experiment: qHTS RealTime-Glo MT Cell Viability Assay in HepG2 cells - 32 hour (AID 1224877); conditions: RealTime-Glo luminescence; series mostly up to 76.8 µM; activity change, negative = cytotoxic: at the top concentration; also: nearly all actives have a fitted effect of over 55% in size
Excerpt: U.S. Tox21 Program National Center for Advancing Translational Sciences [NCATS] NIH Chemical Genomics Center [NCGC] U.S. Environmental Protection Agency [EPA] National Institutes of Environmental Health Sciences [NIEHS] National Toxicology Program [NTP] U.S. Food and Drug Administration [FDA] Tox21 Assay Overview: Measure of cell viability is critical in the cell-base assay. Analysis of cell viability is necessary for the characterization of cell responses to cytotoxic drugs and environmental stress. A RealTime-Glo MT Cell Viability Assay to monitor cell viability in real time of continues cell culture during 40 hours of compound treatment was used to screen Tox21 10K library compounds in HepG2 cells. The RealTime-Glo MT Cell Viability Assay is a nonlytic, homogeneous, bioluminescent method to measure cell viability in real time using a simple, plate-based method. The assay involves adding NanoLuc luciferase and a cell-permeant prosubstrate to cells in culture. Viable cells reduce the proprietary prosubstrate to generate a substrate for NanoLuc luciferase. This substrate diffuses from cells into the surrounding culture medium, where it is rapidly used by the NanoLuc Enzyme to produce a luminescent signal. The signal correlates with the number of viable cells, making the assay well suited for cytotoxicity studies.
Tox21 Assay Protocol Summary: The mixture of HepG2 cell suspension and reagents were dispensed at 600cells/6 ul/well in 1536-well tissue culture treated black solid bottom plates using a Multidrop dispenser. After the assay plates were incubated at a 37 C/5% CO2 incubator for 5 hours, 23 nL of compounds dissolved in DMSO, positive and negative controls was transferred to the assay plate by a pintool work station. The plates were incubated at 37 C for 40 hours. The luminescence intensity were measured at 0h, 8h, 16h, 24h, 32h and 40h time points using ViewLux plate reader during compound treatment.
% is scaled to controls: 0 for no effect and ±100 for the full control effect; potency is read from the fitted curve at half-maximal effect.

SMILES | activity change, negative = cytotoxic | Potency
CCC(CN)=C(c1ccccc1)c1ccccc1 | -3.18% [at 35.3 µM] | 
CC/C(=C(\c1ccc(O)cc1)c1ccc(OCCN(C)C)cc1)c1ccccc1 |  | 61.8 µM (active)
CCc1oc2ccccc2c1C(=O)c1cc(Br)c(O)c(Br)c1 | -8.63% [at 35.3 µM] | 
CC(C)CCCCCCCCCCCCCCC(=O)O | 3.18% | 
CCCCCCCCCOC(=O)c1ccc(O)cc1 | -11.9% | 
CCCC(c1cc(C(C)(C)C)c(O)cc1C)c1cc(C(C)(C)C)c(O)cc1C |  | 35.1 µM (active)
COc1cc(-c2nc(NC(=O)c3cc4cc(C)cc(C)c4n3CC(=O)O)sc2CCC2CCCCC2)c(OC)cc1Cl |  | 40 µM (active)
CCC(Cl)C(Cl)C(Cl)CC(Cl)C(Cl)C(C)Cl (stereo not given) | -5.04% | 
CCCCCCOC(=O)c1ccc(O)cc1 |  | inactive
CCN(CC)CCCC(C)Nc1c2ccc(Cl)cc2nc2ccc(OC)cc12 (stereo not given) |  | 6.01 µM (active)
CC[C@H]1O[C@]2(CC[C@@H]1C)C[C@@H]1C[C@@H](C/C=C(\C)C[C@@H](C)/C=C/C=C3\CO[C@@H]4[C@H](O)C(C)=C[C@@H](C(=O)O1)[C@]34O)O2 |  | 43.3 µM (active)
CC(C)(C)C(=O)OCOC(=O)[C@@H]1N2C(=O)[C@@H](NC(=O)[C@H](N)c3ccccc3)[C@H]2SC1(C)C | 1.88% [at 35.3 µM] | 
CCCCCOC(=O)CCCC | 1.11% | 
Cc1cc(O)c(Cl)c(C)c1Cl | -16.7% | 
CCC(C)(C)C1CCCCC1OC(C)=O (stereo not given) | 2.17% | 
Cc1[nH]cnc1C[C@H]1CCc2c(C)c3ccccc3n2C1=O |  | 42.6 µM (active)
CCC1OCC(COc2ccc(Oc3ccccc3)cc2)O1 (stereo not given) | -20% | 
CN(C)c1ccc(SC#N)cc1 | -1.22% | 
O=c1[nH]sc2ccccc12 |  | 21.9 µM (active)
CCN(C(=O)c1cc(C)cc(OC[C@H](C)Nc2ccncc2)c1)C(C)C | 2.32% [at 35.3 µM] | 

SMILES | activity change, negative = cytotoxic | Potency
CCCC1O[C@@H]2C[C@H]3[C@@H]4CCC5=CC(=O)C=C[C@]5(C)[C@H]4[C@@H](O)C[C@]3(C)[C@]2(C(=O)CO)O1 (stereo not given in full) |  | inactive
Cc1cccc(N(C)C(=S)Oc2ccc3c(c2)C2CCC3C2)c1 (stereo not given) | -7.97% [at 35.3 µM] | 
COc1cccc2c1C(=O)c1c(O)c3c(c(O)c1C2=O)C[C@@](O)(C(=O)CO)C[C@@H]3O[C@H]1C[C@H](N)[C@H](O[C@@H]2CCCCO2)[C@H](C)O1 |  | 1.9 µM (active)
Cc1nc(-c2ccc3c(c2)CCN(CCC2CCC(NC(=O)/C=C/c4ccc(F)cc4)CC2)CC3)no1 (stereo not given) | -5.6% [at 35.3 µM] | 
CCCCCCCCNC(C)C(O)c1ccc(SC(C)C)cc1 (stereo not given) |  | 13.4 µM (active)
COc1cc(-c2ccc(N=C=O)c(OC)c2)ccc1N=C=O | 4.47% [at 35.3 µM] | 
CCCCCCCC/C=C\CCCCCCCCOCCO | -23.3% | 
N=C1C=CC(=C(c2ccc(N)cc2)c2ccc(N)cc2)C=C1 |  | 24.5 µM (active)
CN(C)[C@@H]1C(=O)C(C(N)=O)=C(O)[C@@]2(O)C(=O)C3=C(O)c4c(O)cccc4C[C@H]3C[C@@H]12 | -4.27% [at 35.3 µM] | 
CO[Si](CCCNc1ccccc1)(OC)OC | 1.39% | 
C[n+]1ccn(Cc2ccccc2)c1 | -1.26% | 
Cc1cccc2c1cc1ccc3cccc4ccc2c1c34 | -6.52% | 
NC(=O)NS(=O)(=O)c1ccc(N)cc1 | 2.42% [at 35.3 µM] | 
CCCCCCCCCCCCCCCC(=O)OC[C@H](O)[C@H]1OC(=O)C(O)=C1O | -0.147% | 
CCCCCOc1ccccc1/C(=C\SC)n1ccnc1 | -13.6% [at 35.3 µM] | 
CC1=C(C(=O)OC(C)C)C(c2cccc([N+](=O)[O-])c2)C(C(=O)OC2CN(C(c3ccccc3)c3ccccc3)C2)=C(N)N1 (stereo not given) |  | 21.3 µM (active)
COC(=O)C1=C(C)NC(C)=C(C(=O)OCCc2ccc(N3CCN(C(c4ccccc4)c4ccccc4)CC3)cc2)C1c1cccc([N+](=O)[O-])c1 (stereo not given) | -20.6% [at 35.3 µM] | 
CCN(C(=O)N(CC)c1ccccc1)c1ccccc1 | -0.426% | 
C=CC(=O)OCCn1c(=O)n(CCOC(=O)C=C)c(=O)n(CCOC(=O)C=C)c1=O |  | 24.5 µM (active)
O=c1[nH]cnc2nc[nH]c12 | -2.53% [at 35.3 µM] | 
